Measured values as given in PubChem BioAssay (NCI).
Several values for one entry are separate records, joined by “and”; a condition that tells them apart may be missing. Equal entries are not always repeated. Compounds without any hit were thinned out: in the full panel of roughly 79,000, 15% have a hit. Some compounds were tested as several samples or in several runs, with calls that do not always agree. Activity calls are given as the source filed them. Rule as the data show it: active = growth inhibition above about 70%; inactive = the rest.

Assays:
[1] = NCI Yeast Anticancer Drug Screen. Data for the rad50 strain (AID 155);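 also: 0% = growth of vehicle-only cultures of the same strain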; details: S. cerevisiae rad50 strain growth inhibition, stronger effect = higher value
Method in brief: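 Compounds were tested on a yeast strain with an engineered DNA damage repair alteration; the reported value is growth inhibition normalised to vehicle treatment.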

[2] = NCI Yeast Anticancer Drug Screen. Data for the mec2-1 strain (AID 157); details: S. cerevisiae mec2-1 strain, stronger effect = higher value
Method in brief: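 Each compound was tested on mec2-1 yeast, a strain altered in DNA damage repair or cell cycle control. Growth inhibition is reported relative to vehicle.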

[3] = NCI Yeast Anticancer Drug Screen. Data for the sgs1 mgt1 strain (AID 161);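 also: 0% = growth of cultures given vehicle only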; details: S. cerevisiae sgs1 mgt1 strain, stronger effect = higher value
Method in brief: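 Genetically altered yeast, compound exposure, growth inhibition relative to vehicle.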

[4] = NCI Yeast Anticancer Drug Screen. Data for the cln2 rad14 strain (AID 165);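 also: 0% = growth equal to vehicle treated cultures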; details: S. cerevisiae cln2 rad14 strain, stronger effect = higher value
Method in brief: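 Test compounds were added to cln2 rad14 yeast cultures; inhibition of growth was then determined by comparison with vehicle treatment.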

[5] = NCI Yeast Anticancer Drug Screen. Data for the bub3 strain (AID 167); details: S. cerevisiae bub3 mutant strain, stronger effect = higher value
Method in brief: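 Growth of a checkpoint-deficient yeast mutant is measured after compound exposure. Values represent inhibition relative to vehicle.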

[6] = NCI Yeast Anticancer Drug Screen. Data for the mlh1 rad18 strain (AID 175); details: S. cerevisiae mlh1 rad18 strain growth inhibition, stronger effect = higher value
Method in brief: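 Inhibition values reflect reduced growth of mutant yeast versus vehicle-treated controls following compound exposure; the mutations affect DNA damage repair.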

[7] = at 5.0 µM (retest, dose inferred, filed as 0.5)
[8] = at 50.0 µM (retest, dose inferred, filed as 5.0)

Structure (SMILES)	growth inhibition [1, 7]	growth inhibition [1, 8]	growth inhibition ([1]; at 50.0 µM)	growth inhibition [2, 7]	growth inhibition [2, 8]	growth inhibition ([2]; at 50.0 µM)	growth inhibition [3, 7]	growth inhibition [3, 8]	growth inhibition ([3]; at 50.0 µM)	growth inhibition [4, 7]	growth inhibition [4, 8]	growth inhibition ([4]; at 50.0 µM)	growth inhibition [5, 7]	growth inhibition [5, 8]	growth inhibition ([5]; at 50.0 µM)	growth inhibition [6, 7]	growth inhibition [6, 8]	growth inhibition ([6]; at 50.0 µM)
CCCCCCCCCCCC[N+](C)(C)Cc1ccccc1	58% (inactive) and 95% (active)	99% (active) and 98% (active)	85.7% (active) and 97.7% (active)	75% (active) and 93% (active)	100% (active) and 98% (active)	99.8% (active) and 98.3% (active)	91% (active) and 99% (active)	100% (active) and 98% (active)	98% (active) and 99.4% (active)	56% (inactive) and 88% (active)	99% (active) and 97% (active)	99.4% (active) and 98% (active)	57% (inactive) and 92% (active)	100% (active) and 98% (active)	99.5% (active) and 99.3% (active)	81% (active) and 96% (active)	99% (active) and 98% (active)	99.7% (active) and 98.5% (active)
Fc1cccc(NC(=S)SCc2ccc(Cl)c(Cl)c2)c1	8% (inactive)	94% (active)	98.2% (active)	3% (inactive)	93% (active)	99.2% (active)	6% (inactive)	98% (active)	99% (active)	-7% (inactive)	85% (active)	98.8% (active)	0% (inactive)	95% (active)	98% (active)	4% (inactive)	96% (active)	99% (active)
CC(=O)OC(c1ccccc1)c1ccc(Cl)cc1 (configuration not stated)	3% (inactive)	0% (inactive)	-11% (inactive)	7% (inactive)	6% (inactive)	42.2% (inactive)	4% (inactive)	8% (inactive)	-0.4% (inactive)	4% (inactive)	-14% (inactive)	-1.9% (inactive)	6% (inactive)	8% (inactive)	-5.65% (inactive)	1% (inactive)	-1% (inactive)	2.9% (inactive)
O=C(C(c1ccccc1)c1ccccc1)C(c1ccccc1)c1ccccc1	0% (inactive)	-12% (inactive)	25% (inactive)	-6% (inactive)	-13% (inactive)	0.85% (inactive)	-1% (inactive)	-18% (inactive)	4.8% (inactive)	2% (inactive)	-30% (inactive)	43.9% (inactive)	0% (inactive)	28% (inactive)	-6.25% (inactive)	0% (inactive)	-4% (inactive)	1.55% (inactive)
CC(C)(Cc1nocc1C(C)(C)CC#N)c1cc(CC(C)(C)C2(C)OCCO2)no1	-4% (inactive)	0% (inactive)	-9.6% (inactive)	0% (inactive)	-1% (inactive)	9.45% (inactive)	-8% (inactive)	1% (inactive)	-7.8% (inactive)	2% (inactive)	-6% (inactive)	25.3% (inactive)	-7% (inactive)	-6% (inactive)	-47.8% (inactive)	-3% (inactive)	-4% (inactive)	-9.8% (inactive)
CC(=O)NC1C(O)OC(CO)C(OC2OC(CO)C(O)C(O)C2NC(=O)NCCCCCCNC(=O)n2cc(F)c(=O)[nH]c2=O)C1O (configuration not stated)	3% (inactive) and 85% (active)	58% (inactive) and 98% (active)	43.1% (inactive) and 91.9% (active)	-5% (inactive) and 78% (active)	70% (active) and 99% (active)	72.2% (active) and 93.5% (active)	7% (inactive) and 93% (active)	81% (active) and 98% (active)	78.8% (active) and 88.5% (active)	8% (inactive) and 52% (inactive)	20% (inactive) and 98% (active)	24.8% (inactive) and 63.7% (inactive)	5% (inactive) and 46% (inactive)	19% (inactive) and 99% (active)	25.2% (inactive) and 75.5% (active)	4% (inactive) and 87% (active)	48% (inactive) and 98% (active)	37% (inactive) and 86.8% (active)
CN1C=c2c3c(ccc2=C2C=CC4C=C5OCOC5=CC4=C21)OCO3 (configuration not stated)	48% (inactive) and 33% (inactive)	97% (active) and 98% (active)	92% (active) and 91.6% (active)	32% (inactive) and 11% (inactive)	98% (active) and 99% (active)	93.3% (active) and 93% (active)	56% (inactive) and 13% (inactive)	98% (active) and 99% (active)	93% (active) and 92.8% (active)	37% (inactive) and 11% (inactive)	98% (active) and 99% (active)	92% (active)	74% (active) and 17% (inactive)	98% (active) and 99% (active)	92.5% (active) and 91.8% (active)	63% (inactive) and 30% (inactive)	97% (active)	92.5% (active) and 91.7% (active)
CN(CCN1C(=O)c2cccc3cccc(c23)C1=O)CCN1C(=O)c2cccc3cccc(c23)C1=O	97% (active)	96% (active)	98.5% (active)	20% (inactive)	97% (active)	98.2% (active)	69% (inactive)	97% (active)	97.2% (active)	15% (inactive)	90% (active)	83.6% (active)	-2% (inactive)	95% (active)	96% (active)	47% (inactive)	97% (active)	98.1% (active)
Nc1nc(-c2ccccn2)cc2ccccc12	5% (inactive)	63% (inactive)	-2.25% (inactive)	25% (inactive)	76% (active)	-11.2% (inactive)	22% (inactive)	77% (active)	4.35% (inactive)	21% (inactive)	62% (inactive)	4.4% (inactive)	1% (inactive)	61% (inactive)	7.35% (inactive)	29% (inactive)	85% (active)	11.1% (inactive)
O=C1OC(c2ccccc2)C(c2ccccc2)=C1c1ccccc1 (configuration not stated)	-21% (inactive)	91% (active)	-6% (inactive)	-18% (inactive)	92% (active)	-2.8% (inactive)	-3% (inactive)	91% (active)	7.1% (inactive)	-2% (inactive)	86% (active)	-29% (inactive)	9% (inactive)	91% (active)	9% (inactive)	4% (inactive)	90% (active)	3.65% (inactive)
O=S(=O)(CC(Cl)c1ccccc1)c1nc2ccccc2s1 (configuration not stated)	-7% (inactive)	-7% (inactive)	69.5% (inactive)	2% (inactive)	2% (inactive)	79.1% (active)	9% (inactive)	9% (inactive)	72.7% (active)	-14% (inactive)	-14% (inactive)	43.2% (inactive)	-30% (inactive)	-30% (inactive)	71.4% (active)	-13% (inactive)	-13% (inactive)	47% (inactive)
CCCCCCC(C(=O)OCC)N1C(=O)c2ccccc2S1(=O)=O (configuration not stated)	-3% (inactive)	36% (inactive)	2.55% (inactive)	-5% (inactive)	10% (inactive)	21.7% (inactive)	-4% (inactive)	65% (inactive)	30.5% (inactive)	-3% (inactive)	16% (inactive)	12.2% (inactive)	10% (inactive)	55% (inactive)	88.5% (active)	5% (inactive)	36% (inactive)	61.9% (inactive)
N=S(c1ccccc1[N+](=O)[O-])c1ccccc1[N+](=O)[O-]	13% (inactive) and 8% (inactive)	4% (inactive) and 52% (inactive)	68.2% (inactive) and 54.1% (inactive)	2% (inactive) and 7% (inactive)	15% (inactive) and 53% (inactive)	17.4% (inactive) and 22.4% (inactive)	-24% (inactive) and 32% (inactive)	39% (inactive) and 77% (active)	69.5% (inactive) and 75.5% (active)	8% (inactive) and 6% (inactive)	9% (inactive) and 49% (inactive)	25.3% (inactive) and 61.9% (inactive)	-7% (inactive) and 2% (inactive)	-6% (inactive) and 73% (active)	36.9% (inactive) and 26.8% (inactive)	-14% (inactive) and 20% (inactive)	-1% (inactive) and 83% (active)	79.8% (active) and 76.3% (active)
CCOC(=O)/C(=C/c1ccc(OC)c(OC)c1)C(=O)c1ccccc1	12% (inactive)	49% (inactive)	74.7% (active)	-19% (inactive)	66% (inactive)	68% (inactive)	2% (inactive)	65% (inactive)	64.7% (inactive)	27% (inactive)	71% (active)	72.5% (active)	27% (inactive)	92% (active)	78.4% (active)	-7% (inactive)	80% (active)	56.5% (inactive)
